Compound activity from PubChem.
In the library only some 3.1% were active in any assay of this set; here they are far more common.
FBA Mtb inh: Mtb fructose-bisphosphate aldolase inhibition. P9WQA3. purified M. tuberculosis FBA, fluorescence read-out. inhibition, % at 1 µM. 360,000 compounds, 2.3% hits; in the data active means inhibition above about 27%;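 further: 0% = vehicle and 100% = reference inhibitor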
Target sequence (P9WQA3 whole entry, looked up): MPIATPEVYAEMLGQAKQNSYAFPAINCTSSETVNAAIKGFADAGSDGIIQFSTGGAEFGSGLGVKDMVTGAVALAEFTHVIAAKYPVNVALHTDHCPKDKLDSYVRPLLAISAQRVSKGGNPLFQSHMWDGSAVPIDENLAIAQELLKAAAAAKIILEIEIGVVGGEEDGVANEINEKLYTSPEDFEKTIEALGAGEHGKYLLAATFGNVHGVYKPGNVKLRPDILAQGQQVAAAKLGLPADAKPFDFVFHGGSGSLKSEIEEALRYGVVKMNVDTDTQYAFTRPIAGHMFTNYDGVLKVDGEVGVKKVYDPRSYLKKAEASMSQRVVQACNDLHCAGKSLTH
FadD28 binding: inhibitors of Mycobacterium tuberculosis FadD28 bisubstrate binding; FadD28 bisubstrate probe binding, fluorescence polarization; inhibition, % at 12.5 µM; 360,000 compounds, 0.22% hits; in the data active means inhibition above about 8.5%, passing the limit was not always enough; inconclusive means no clear call, values can overlap the other calls
Mtb BioA inh: BioA (M. tuberculosis) enzyme inhibition | purified M. tuberculosis BioA enzyme, plate reader | 360,000 compounds, 0.096% hits | inhibition, % at 9.99 µM; in the data active means inhibition above about 40%; inconclusive means no clear call, values can overlap the other calls
3CLpro inhibitor: SARS-CoV 3CLpro protease inhibition; 290,000 compounds, 0.14% hits; P0C6X7; inhibition, % at 6 µM; recombinant SARS-CoV 3CLpro, quenched FRET peptide cleavage; in the data active means inhibition above about 12%
GDH-TPI counter: counter-screen for M. tuberculosis FBA inhibitors: GDH-TPI coupled enzymes; GDH-TPI coupled enzyme counterscreen, NADH absorbance; inhibition, % at 4.8 µM; 360,000 compounds, 1.2% hits; AID 588335; in the data active means inhibition above about 30%;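 further: 0% = DMSO wells and 100% = wells lacking the enzyme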
Numbers without * were called inactive; ? = inconclusive; nt = not tested or not shown; + = active, no number.

SMILES	FBA Mtb inh	FadD28 binding	Mtb BioA inh	3CLpro inhibitor	GDH-TPI counter
C[C@@H]1CN([C@H](C)CO)C(=O)c2cccc(NC(=O)C3CCOCC3)c2O[C@H]1CN(C)Cc1ccc(Oc2ccccc2)cc1	nt	nt	-2.0	nt	nt
C[C@H]1CN([C@@H](C)CO)C(=O)c2cccc(NC(=O)c3nc4ccccc4s3)c2O[C@H]1CN(C)CC1CC1	nt	nt	-2.4	nt	nt
Cn1cc(/C=N/NC(=O)c2ccccc2O)c2ccccc21	2.1	3.0	0.6	-1.1	58.7*
CCCNC(=O)C[C@H]1CC[C@H]2[C@@H](COc3ccc(NC(=O)Nc4cccc(C)c4)cc3C(=O)N2C)O1	nt	nt	-2.2	nt	nt
COc1ccccc1Nc1nc(NCCCN(C)C)nc(N)c1[N+](=O)[O-]	0.0	-2.7	-0.3	-2.9	38.2*
CC(C)C#Cc1ccc2c(c1)O[C@@H](CN(C)C(=O)c1cccc(F)c1)[C@H](C)CN([C@@H](C)CO)S2(=O)=O	nt	nt	17.8	nt	nt
COCCCNc1nc2nonc2nc1N1C[C@H]2CC[C@H]1C2	3.9	-3.2	nt	-0.2	15.9
CCc1cccc2c(C(=O)CSc3nncn3-c3ccccc3OC)c[nH]c12	2.3	-1.7	-0.2	4.5	12.2
C=CCC1S/C(=N/N=C/c2cccs2)NC1=O (stereo not given)	-2.6	-1.4	-0.9	0.1	53.5*
COC(=O)COc1ccc2cc(-c3ccccc3)c(=O)oc2c1	+	-1.7	-0.1	2.5	37.9*
CCc1nn(CC(=O)NCCN2CCOCC2)c(=O)c2cc3c(OC)cccc3n12	+	-0.5	0.0	2.1	14.4
C/C=C/c1ccc([C@H]2[C@@H](CO)N(C(C)=O)[C@@H]2CN(CCC)C(C)=O)cc1	nt	nt	3.2	nt	nt
O=C(NCC[C@H]1CC[C@H](NS(=O)(=O)c2cccc(F)c2)[C@H](CO)O1)C1CCC1	nt	nt	0.6	nt	nt
CCC(C)/C=C/C1=CC2=C(Cl)C(=O)C3(C)OC(=O)C(C(=O)C(C)C(C)O)C3C2=CO1 (stereo not given)	2.4	0.8	0.9	3.6	-3.9
Cc1ccc(OCC(=O)Nc2ccc3c(c2)ncn3C)cc1	1.5	-1.1	0.1	nt	-0.9
CCN(Cc1ccccc1)c1ccc(/C=N/N2CCOCC2)cc1	0.6	-0.4	nt	-4.4	28.0
NC(=O)[C@@H]1CCCNc2c(I)cc([N+](=O)[O-])cc2C(=O)N[C@@H](CCC(=O)O)C(=O)N[C@@H](CO)C(=O)N1	0.0	-0.8	-3.2	-2.6	35.3*
Cc1ccc(S(=O)(=O)Nc2cccc3c2O[C@@H](CN(C)Cc2ccc(-c4ccccc4)cc2)[C@@H](C)CN([C@H](C)CO)C3=O)cc1	nt	nt	-2.4	nt	nt
C[C@H]1CN([C@@H](C)CO)C(=O)c2cc(NC(=O)Cc3ccccc3)ccc2O[C@@H]1CN(C)CC1CCCCC1	nt	nt	0.6	nt	nt
COc1ccc(/C=C/C(=O)Nc2nc(C)c(C(=O)N(C)C)s2)cc1	-2.7	-4.8	nt	-0.6	41.6*
COc1ccc2c(COC(=O)c3ccc(C)c(S(=O)(=O)N4CCOCC4)c3)cc(=O)oc2c1	22.5	0.2	-0.9	nt	7.6
C[C@@H]1CCCCO[C@@H](CN(C)S(C)(=O)=O)[C@H](C)CN([C@@H](C)CO)C(=O)c2cc(NC(=O)C3CCCCC3)ccc2O1	nt	nt	0.4	nt	nt
O=C(O)c1ccc(/C=N/NC(=O)c2ccc(NS(=O)(=O)c3cccs3)cc2)cc1	2.3	-4.2	-5.5	0.9	73.9*
O=C(O)c1cccc(-c2ccc(/C=N/NC(=O)C3COc4ccccc4O3)o2)c1 (stereo not given)	4.6	-3.2	nt	0.2	38.1*
O=C(O)c1cccc(C(=O)O)c1Br	2.8	-3.1	-2.6	-1.9	1.8
SMILES	FBA Mtb inh	FadD28 binding	Mtb BioA inh	3CLpro inhibitor	GDH-TPI counter
Cn1c(=O)cc(C(=O)N/N=C/c2ccc(Cl)cc2)[nH]c1=O	-0.8	-0.2	-2.0	-4.7	16.2
CC1(C)Cc2nc3sc4c(N(CCO)CCO)ncnc4c3cc2CO1	22.5	-4.2	1.1	-8.7	15.7
O=C(C(=O)c1ccc(O)c(O)c1)c1ccc(O)c(O)c1	-5.7	-1.9	nt	nt	78.4*
O=S(=O)(O)c1ccc(O)c2cc(Nc3ccccc3)ccc12	14.3	59.0*	1.7	nt	7.3
Cn1c(=O)c2cc(NC(=O)Nc3cccnc3)ccc2n1Cc1ccc(Cl)cc1	135.0*	1.7	24.7	nt	-1.8
COc1cccc(OC)c1C(=O)NC(=S)Nc1ccc2oc(=O)ccc2c1	-3.7	-1.6	-1.2	2.5	1.5
NC(=S)NN=Cc1ccc(-c2ccc(S(=O)(=O)Nc3ncccn3)cc2)o1	20.2	22.8*	nt	nt	32.6*
O=C(O)c1ccc2nc(-c3ccco3)c(-c3ccco3)nc2c1	-2.4	13.3*	-0.7	7.7	15.1
N#Cc1nc(-c2cccs2)oc1NCc1ccccc1Cl	157.9*	-1.7	-0.4	-0.5	25.2
Cc1cccc(N2CCN(C(=O)COc3ccc4ccc(=O)oc4c3)CC2)c1C	1.3	-3.2	35.5	2.2	-6.1
Cc1ccc(N2NC(=O)/C(=C/c3ccc(-c4ccc(Cl)c(C(=O)O)c4)o3)C2=O)cc1	-2.2	0.3	0.7	2.1	5.0
COc1ccc(S(=O)(=O)N(C)C[C@@H]2OCCCC[C@H](C)Oc3ccc(NC(=O)Nc4ccc(C(F)(F)F)cc4)cc3C(=O)N([C@H](C)CO)C[C@@H]2C)cc1	nt	nt	-1.0	nt	nt
C=CCOc1ccc(C=NNc2ccc(S(=O)(=O)Nc3ccccc3C(=O)O)cc2[N+](=O)[O-])cc1OC	1.1	31.6*	7.5	nt	9.6
CS(=O)(=O)Nc1ccc2c(c1)[C@H]1C[C@H](CC(=O)NCc3ccc(-c4ccccc4)cc3)O[C@@H](CO)[C@H]1O2	nt	nt	-0.2	nt	nt
COc1ccc(S(=O)(=O)N2CCC3(CC2)OCCN3S(=O)(=O)c2cccs2)cc1	-2.0	-4.2	-1.5	nt	-2.9
Cc1ccc(CNc2cnccn2)cc1	73.9*	-4.3	-0.4	0.1	6.1
Cc1nn(C(=O)c2cc3sccc3[nH]2)c(C)c1C	-1.2	-2.0	-0.4	4.7	35.4*
CCc1c(C)c2cc(Cl)c(O)c(CN3CCCCC3)c2oc1=O	+	-3.5	0.1	-6.2	1.6
O=C1[C@@H]2[C@@H](CN3CN(c4ccccc4)N=C(c4ccccc4)[C@@]23c2ccccc2)C(=O)N1c1ccccc1	34.5*	-3.3	nt	nt	17.0
C(=N\Nc1ncnc2sc3c(c12)CCC3)/c1cccs1	3.0	0.4	-1.5	5.1	33.3*
Cn1c(O)c(/C=N/c2ncccn2)c(=O)n(C)c1=O	3.7	-1.1	-3.7	2.7	32.0*
CN1C(=O)S/C(=C/c2cccnc2)C1=O	-4.5	0.4	-0.4	5.2	31.5*
COc1ccc(C2CC(c3ccccc3)=NN2c2ccccc2)c(C(=O)O)c1OC (stereo not given)	197.3*	-1.2	1.9	4.3	5.4
O=C(NO)c1ccccc1O	1.7	-2.2	-1.6	0.7	-3.4
COc1ccc(CN(C)C[C@H]2Oc3c(NS(=O)(=O)c4ccccc4)cccc3C(=O)N([C@@H](C)CO)C[C@@H]2C)cc1	nt	nt	-1.1	nt	nt
COc1ccc(-c2oc3cccnc3c2-c2ccc(OC)nc2)cc1	138.8*	-3.4	-5.3	3.0	7.6
